Results taken from PubChem BioAssay AID1159580 (chemical genetic matrix, 2015).
The whole screen tested about 5,500 compounds, of which about 2,000 (36%) were called active. Roughly 18% stayed inconclusive and do not appear here. Rule as the data show it: active = normalized growth mostly below about 0.91 (no sharp cut-off); inconclusive = no clear call, values can overlap the other calls; inactive = mostly above about 0.92. This is one part of the list.

Assay: chemical genetic growth profiling, strain panel (AID 1159580);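 also: tested at 20 µM; growth read once vehicle control cultures reached saturation at 30 °C; 1 = growth at the plate median or of vehicle wells; lower values mean less growth of the strain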
Conditions: growth OD

Measured: normalized growth

COc1cc(C(=O)O)cc(OC)c1OC
inactive: S. cerevisiae deletion strains, locus YAL013W, strain DEP1, active compounds read low 1.02 | S. cerevisiae deletion strains, locus YBR021W, strain FUR4, active compounds read low 1.01 | S. cerevisiae deletion strains, locus YBR229C, strain ROT2, active compounds read low 1.01 | S. cerevisiae deletion strains, locus YCL029C, strain bik1, active compounds read low 1.04 | S. cerevisiae deletion strains, locus YDL035C, strain GPR1, active compounds read low 1.04 | S. cerevisiae deletion strains, locus YDL074C, strain BRE1, active compounds read low 1.05 | S. cerevisiae deletion strains, locus YDL101C, strain DUN1, active compounds read low 1.02 | S. cerevisiae deletion strains, locus YDL134C, strain PPH21, active compounds read low 1.01 | S. cerevisiae deletion strains, locus YDL185W, strain tfp1, active compounds read low 1.03 | S. cerevisiae deletion strains, locus YDL192W, strain arf1, active compounds read low 1.02 | S. cerevisiae deletion strains, locus YDR101C, strain arx1, active compounds read low 1.02 | S. cerevisiae deletion strains, locus YDR162C, strain NBP2, active compounds read low 1.02 | S. cerevisiae deletion strains, locus YDR318W, strain mcm21, active compounds read low 1.02 | S. cerevisiae deletion strains, locus YDR388W, active compounds read low 1.03 | S. cerevisiae deletion strains, locus YDR502C, strain sam2, active compounds read low 1.02 | S. cerevisiae deletion strains, locus YEL061C, strain CIN8, active compounds read low 1.01 | S. cerevisiae deletion strains, locus YER110C, active compounds read low 1.03 | S. cerevisiae deletion strains, locus YER155C, strain BEM2, active compounds read low 1.01 | S. cerevisiae deletion strains, locus YER167W, strain BCK2, active compounds read low 1.03 | S. cerevisiae deletion strains, locus YGL078C, strain dbp3, active compounds read low 1.03 | S. cerevisiae deletion strains, locus YGL086W, strain mad1, active compounds read low 1.03 | S. cerevisiae deletion strains, locus YGL248W, strain PDE1, active compounds read low 1.02 | S. cerevisiae deletion strains, locus YGR078C, strain PAC10, active compounds read low 1.03 | S. cerevisiae deletion strains, locus YGR135W, strain pre9, active compounds read low 1.02 | S. cerevisiae deletion strains, locus YGR252W, strain gcn5, active compounds read low 1.09 | S. cerevisiae deletion strains, locus YHR030C, strain SLT2, active compounds read low 1.02 | S. cerevisiae deletion strains, locus YHR079C, strain IRE1 (second series), active compounds read low 1.02 | S. cerevisiae deletion strains, locus YHR094C, strain hxt1, active compounds read low 1.02 | S. cerevisiae deletion strains, locus YHR129C, strain ARP1, active compounds read low 1.02 | S. cerevisiae deletion strains, locus YHR200W, strain rpn10, active compounds read low 1.02 | S. cerevisiae deletion strains, locus YIL066C, strain RNR3, active compounds read low 1.04 | S. cerevisiae deletion strains, locus YIL073C, strain SPO22, active compounds read low 1.09 | S. cerevisiae deletion strains, locus YIL125W, strain kgd1, active compounds read low 1.03 | S. cerevisiae deletion strains, locus YIR030C, strain dcg1, active compounds read low 1.02 | S. cerevisiae deletion strains, locus YJL095W, strain BCK1, active compounds read low 1.02 | S. cerevisiae deletion strains, locus YJL134W, strain LCB3, active compounds read low 1.02 | S. cerevisiae deletion strains, locus YJL168C, strain set2, active compounds read low 1.03 | S. cerevisiae deletion strains, locus YJL187C, strain SWE1 (second series), active compounds read low 1.03 | S. cerevisiae deletion strains, locus YJR043C, strain POL32, active compounds read low 1.03 | S. cerevisiae deletion strains, locus YJR075W, strain HOC1, active compounds read low 1.04 | S. cerevisiae deletion strains, locus YKL009W, strain mrt4, active compounds read low 1.08 | S. cerevisiae deletion strains, locus YKL068W, active compounds read low 1.04 | S. cerevisiae deletion strains, locus YKL085W, strain MDH1 (second series), active compounds read low 1.07 | S. cerevisiae deletion strains, locus YKL085W, strain MDH1, active compounds read low 1.07 | S. cerevisiae deletion strains, locus YKR001C, strain vps1, active compounds read low 1.02 | S. cerevisiae deletion strains, locus YLR039C, strain RIC1, active compounds read low 1.07 | S. cerevisiae deletion strains, locus YLR058C, strain SHM2, active compounds read low 1.02 | S. cerevisiae deletion strains, locus YLR102C, strain apc9, active compounds read low 1.02 | S. cerevisiae deletion strains, locus YLR262C, strain YPT6, active compounds read low 1.09 | S. cerevisiae deletion strains, locus YLR268W, strain sec22, active compounds read low 1.02 | S. cerevisiae deletion strains, locus YLR330W, strain CHS5, active compounds read low 1.02 | S. cerevisiae deletion strains, locus YLR342W, strain FKS1 (second series), active compounds read low 1.04 | S. cerevisiae deletion strains, locus YLR371W, strain rom2, active compounds read low 1.04 | S. cerevisiae deletion strains, locus YLR418C, strain cdc73, active compounds read low 1.04 | S. cerevisiae deletion strains, locus YML016C, strain PPZ1, active compounds read low 1.02 | S. cerevisiae deletion strains, locus YML032C, strain rad52, active compounds read low 1.03 | S. cerevisiae deletion strains, locus YML124C, strain tub3, active compounds read low 1.02 | S. cerevisiae deletion strains, locus YMR078C, strain ctf18, active compounds read low 1.06 | S. cerevisiae deletion strains, locus YMR223W, strain ubp8, active compounds read low 1.02 | S. cerevisiae deletion strains, locus YMR263W, strain SAP30, active compounds read low 1.02 | S. cerevisiae deletion strains, locus YMR307W, strain GAS1, active compounds read low 1.03 | S. cerevisiae deletion strains, locus YNL067W, strain RPL9B, active compounds read low 1.03 | S. cerevisiae deletion strains, locus YNL128W, strain TEP1, active compounds read low 1.03 | S. cerevisiae deletion strains, locus YNL153C, strain GIM3, active compounds read low 1.01 | S. cerevisiae deletion strains, locus YNL233W, strain BNI4, active compounds read low 1.03 | S. cerevisiae deletion strains, locus YNL250W, strain rad50, active compounds read low 1.03 | S. cerevisiae deletion strains, locus YNL271C, strain bni1, active compounds read low 1.02 | S. cerevisiae deletion strains, locus YNL298W, strain CLA4, active compounds read low 1.01 | S. cerevisiae deletion strains, locus YNL307C, strain MCK1, active compounds read low 1.05 | S. cerevisiae deletion strains, locus YNL322C, strain KRE1, active compounds read low 1.02 | S. cerevisiae deletion strains, locus YNR052C, strain pop2, active compounds read low 1.03 | S. cerevisiae deletion strains, locus YOL006C, strain TOP1, active compounds read low 1.2 | S. cerevisiae deletion strains, locus YOL012C, strain htz1 1.18 | S. cerevisiae deletion strains, locus YOL147C, strain pex11, active compounds read low 1.02 | S. cerevisiae deletion strains, locus YOR061W, strain CKA2, active compounds read low 1.02 | S. cerevisiae deletion strains, locus YOR069W, strain VPS5, active compounds read low 1.01 | S. cerevisiae deletion strains, locus YOR136W, strain idh2, active compounds read low 1.02 | S. cerevisiae deletion strains, locus YOR144C, strain elg1, active compounds read low 1 | S. cerevisiae deletion strains, locus YOR184W, strain ser1, active compounds read low 1.02 | S. cerevisiae deletion strains, locus YOR316C, strain cot1, active compounds read low 1.02 | S. cerevisiae deletion strains, locus YPL055C, strain LGE1, active compounds read low 1.05 | S. cerevisiae deletion strains, locus YPL241C, strain CIN2, active compounds read low 1.02 | S. cerevisiae deletion strains, locus YPR119W, strain clb2, active compounds read low 1.02 | S. cerevisiae deletion strains, locus YPR141C, strain kar3, active compounds read low 1.02 | S. cerevisiae deletion strains, locus YPR163C, strain tif3, active compounds read low 1.02 | S. cerevisiae deletion strains, locus YPR167C, strain met16, active compounds read low 1.03 | S. cerevisiae deletion strains, strain wtn01, active compounds read low 1.03 | S. cerevisiae strains, strain wild type, active compounds read low 1.02
